Assay [1] deals with Arylsulfatase A (Homo sapiens) (UniProt P15289). As to the kind of experiment: qHTS screen for enhancers of Arylsulfatase A (ASA1): LOPAC Validation Assay (AID 720538). Note: potency is the fitted concentration of half-maximal effect. The gist of the method:
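Enhancer assay in patient-derived MLD fibroblasts carrying ASA-I179S: 48 h compound exposure at 37 C, then 14 h room-temperature pNCS turnover (0.5 mM final) in lysis buffer. Read by fluorescence at 525/598 nm after NaOH stop.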
(In general: Quantitative high-throughput screening tests each substance at several concentrations.)

The nature of assay [2]: qHTS for compounds that reverse cellular toxicity of Amyloid beta (A-beta) peptide in yeast: LOPAC Validation Assay (AID 720559). The method, boiled down: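 Rescue of A-beta toxicity was scored as yeast growth by 600 nm absorbance after 48 hr at 30 C with compound. Normalization used DMSO (negative) and equimolar ferric chloride plus clioquinol (positive).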
A short description of assay [3]: qHTS for Activators of Parkin Expression: LOPAC Validation Assay (NLuc Reporter) (AID 720572; note: potency is the fitted concentration of half-maximal effect). The method, boiled down: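 Neuronal line stably carrying a FLuc/NLuc coincidence reporter under the Parkin promoter, seeded 24 h, then dosed in 7-point series for 24 h at 37 C. NLuc luminescence read after FLuc; normalized to DMSO and positive control (100%).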

Each structure is given as a SMILES string. Inconclusive results are not listed. Entries that show only a call come without a potency. The source made the active and inactive calls. Calls come from the whole dose curve; as a rule, active = well fitted curve in the direction sought with a large enough effect; inconclusive = small, poorly fitted or top-dose-only effect, or another doubt; inactive = no such curve, though single readings can be large; an effect the other way counts as inactive or inconclusive.

Chain of Arylsulfatase A (Homo sapiens) (P15289 whole entry, looked up): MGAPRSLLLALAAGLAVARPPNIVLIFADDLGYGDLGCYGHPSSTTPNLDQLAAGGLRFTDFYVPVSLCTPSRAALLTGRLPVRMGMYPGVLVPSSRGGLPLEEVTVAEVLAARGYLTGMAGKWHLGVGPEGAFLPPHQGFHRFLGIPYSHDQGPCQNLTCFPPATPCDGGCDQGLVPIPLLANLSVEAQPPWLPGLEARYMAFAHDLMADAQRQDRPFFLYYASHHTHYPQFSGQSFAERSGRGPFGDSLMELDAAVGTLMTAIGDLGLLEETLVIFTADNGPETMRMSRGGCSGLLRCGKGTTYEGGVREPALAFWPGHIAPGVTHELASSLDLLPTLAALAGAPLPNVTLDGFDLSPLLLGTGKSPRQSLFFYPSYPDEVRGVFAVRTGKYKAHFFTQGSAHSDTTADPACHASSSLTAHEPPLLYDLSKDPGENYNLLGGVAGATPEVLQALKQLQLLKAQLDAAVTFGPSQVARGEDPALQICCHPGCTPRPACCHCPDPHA

`C[C@H](N)Cc1cccc(C(F)(F)F)c1`: the Potency entry in assay [1] and in assay [3] was “inactive” throughout. Further, the compound was classed as inactive in assay [2].
For `N[C@@]1(C(=O)O)CC[C@@H](C(=O)O)C1`, the Potency entry in assay [1] and in assay [3] was “inactive” in each case. The call in assay [2] was inactive.
Regarding `COc1ccc2[nH]c3c(c2c1)CCNC3`, the Potency entry in assay [1] and in assay [3] was “inactive” in each case. Further, the compound was classed as inactive in assay [2].
As to `CCCN1CCC[C@@H](c2cccc(O)c2)C1`, the Potency result in assay [1] and in assay [3] was “inactive” each time. In assay [2], the result was inactive.
For the compound `C[N+]1(C)CCOC(O)(c2ccc(-c3ccc(C4(O)C[N+](C)(C)CCO4)cc3)cc2)C1` (stereo not given), the Potency entry in assay [1] and in assay [3] was “inactive” throughout. Moreover, the compound was called inactive in assay [2].
Take `CC(C)(C)c1cc(C=C(C#N)C#N)cc(C(C)(C)C)c1O`: the Potency entry in assay [1] and in assay [3] was “inactive” in each case. Also, the outcome in assay [2] was inactive.
With `COc1ccc2c(c1)/C(=C/c1cnc[nH]1)C(=O)N2`, the Potency entry in assay [1] is “inactive”. In assay [2], the outcome was inactive. Moreover, the Potency in assay [3] is 23.1 µM (active).
Consider `NC(CCCCCP(=O)(O)O)C(=O)O` (stereo not given), for which the Potency result in assay [1] and in assay [3] was “inactive” in each case. Besides, the compound was classed as inactive in assay [2].
Turning to `COc1ccc2c(c1O)-c1cccc3c1[C@@H](C2)N(C)CC3`, the Potency entry in assay [1] and in assay [3] was “inactive” in each case. Moreover, the call in assay [2] was inactive.
For `C[N+](C)(C)CC#CCOC(=O)Nc1cccc(Cl)c1`, the Potency entry in assay [1] and in assay [3] was “inactive” each time. Also, the result in assay [2] was inactive.
For `CC(Cc1ccc(OCC(=O)O)cc1)NCC(O)c1cccc(Cl)c1` (stereo not given), the Potency result in assay [1] and in assay [3] was “inactive” each time. In addition, the compound was called inactive in assay [2].
As to `Clc1cc(I)cc(Cl)c1NC1=NCCN1`, the Potency entry in assay [1] and in assay [3] was “inactive” in each case. In assay [2], the result was inactive.
Take `NNC(=O)c1ccc(O)cc1`: the Potency entry in assay [1] and in assay [3] was “inactive” in each case. The call in assay [2] was inactive.
As to `CCCN1CC[C@@H]2c3cc(O)ccc3CC[C@@H]21`, the Potency entry in assay [1] and in assay [3] was “inactive” in each case. In addition, the compound was called inactive in assay [2].
Turning to `C=CCN1CC[C@]23c4c5ccc(O)c4O[C@@H]2/C(=N/N=C2\CC[C@@]4(O)C6Cc7ccc(O)c8c7[C@@]4(CCN6CC=C)[C@@H]2O8)CC[C@@]3(O)C1C5`, the Potency result in assay [1] and in assay [3] was “inactive” each time. Also, the result in assay [2] was inactive.
Consider `COc1ccc2c(c1)C13CCCCC1C(C2)N(C)CC3` (stereo not given), for which the Potency entry in assay [1] and in assay [3] was “inactive” each time. Besides, the outcome in assay [2] was inactive.
For the compound `CC(C)(O)[C@@H]1C2OC(=O)[C@@H]1[C@]1(O)C[C@H]3O[C@]34C(=O)O[C@H]2[C@]14C` (tested in a mixture with another compound), the Potency result in assay [1] and in assay [3] was “inactive” throughout. Moreover, in assay [2], the result was inactive.
Turning to `NCCCP(=O)(O)O`, the Potency result in assay [1] and in assay [3] was “inactive” throughout. For the same compound, the outcome in assay [2] was inactive.
As for `C[C@H](N)CN1CCc2ccc(Br)cc21`, the Potency result in assay [1] and in assay [3] was “inactive” in each case. Also, the outcome in assay [2] was inactive.
As for `Ic1ccccc1CNC1C2CCN(CC2)C1C(c1ccccc1)c1ccccc1` (stereo not given), the Potency result in assay [1] and in assay [3] was “inactive” throughout. In addition, the compound was classed as inactive in assay [2].
Turning to `NC(Cc1ccc(N(CCCl)CCCl)cc1)C(=O)O` (stereo not given), the Potency entry in assay [1] and in assay [3] was “inactive” in each case. Also, the outcome in assay [2] was inactive.
On to `CN(C(=O)Cc1ccc(Cl)c(Cl)c1)C(CN1CCCC1)c1cccc(OCC(=O)O)c1` (stereo not given), for which the Potency result in assay [1] and in assay [3] was “inactive” throughout. Further, the compound was classed as inactive in assay [2].
For the compound `C[N+]1(C)CCN(c2ccccc2)CC1`, the Potency entry in assay [1] and in assay [3] was “inactive” in each case. Moreover, in assay [2], the compound was called inactive.
As to `CCCN(CCC)C1Cc2cc(OC)c(OC)cc2C1`, the Potency result in assay [1] and in assay [3] was “inactive” in each case. The compound was classed as inactive in assay [2].
As for `C[C@@H]1[C@@H]2Cc3ccc(O)cc3[C@@]1(C)CCN2CC1CC1`, the Potency entry in assay [1] and in assay [3] was “inactive” each time. Further, the compound was classed as inactive in assay [2].
On to `C#CCN[C@H](C)Cc1ccccc1`, for which the Potency entry in assay [1] and in assay [3] was “inactive” in each case. Further, in assay [2], the compound was called inactive.
Regarding `c1ccc2c(c1)[I+]c1ccccc1-2`, the Potency entry in assay [1] and in assay [3] was “inactive” in each case. The compound was called inactive in assay [2].
Consider `O=[N+]([O-])c1cc(O)c(O)c([N+](=O)[O-])c1`, for which, in assay [1], the Potency was 19 µM (active). For the same compound, the compound was classed as inactive in assay [2]. For the same compound, the Potency result in assay [3] was “inactive”.
For `CCOC(=O)c1ncn2c1[C@@H]1CCCN1C(=O)c1cc(OC)ccc1-2`, the Potency result in assay [1] and in assay [3] was “inactive” throughout. Besides, in assay [2], the outcome was inactive.
Consider `NC(=O)c1ccc(OCC(O)CN2CC=C(c3ccc(F)cc3)CC2)cc1` (stereo not given), for which the Potency result in assay [1] and in assay [3] was “inactive” in each case. For the same compound, the compound was called inactive in assay [2].

Source of the values: PubChem BioAssay (NCATS).
